In the supplement of paper PMC10849652:
About 8,800 targets were measured; listed, in parts, are those with a hit and a random draw of the rest. About 0.5% of all pairs of compound and target were hits. Values without a mark were called inactive.

Key:
Assay in all cases: log2 fold change, soluble protein after heating vs DMSO (PISA); higher = thermal stabilisation; K562 lysate, 10 uM; active = over 0.2 and 3.5 SD of the protein, either way, in both replicates (recomputed)
lapatinib = compound: CS(=O)(=O)CCNCc1ccc(-c2ccc3ncnc(Nc4ccc(OCc5cccc(F)c5)c(Cl)c4)c3c2)o1 [lapatinib]
How it was run: (§1)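 To prepare the extract, K562 pellets were dounce-homogenised in PBS pH 7.4 with 1 mM MgCl2, giving crude material at 1 mg/mL protein. This was treated with 10 μM compound for 30 min, then heated in aliquots for 3 min over 48°C-58°C before pooling and addition of NP-40 to 0.5% at 4°C. Centrifugation at 21,000xg for 90 min left soluble protein in the supernatant, which TMTpro 16plex LC-MS/MS quantified with equalised channel sums. Results are log-two fold changes in thermal stability compared with solvent controls, from duplicates.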

pictilisib = compound: CS(=O)(=O)N1CCN(Cc2cc3nc(-c4cccc5[nH]ncc45)nc(N4CCOCC4)c3s2)CC1 [pictilisib]
How it was run: as §1

crizotinib = compound: C[C@@H](Oc1cc(-c2cnn(C3CCNCC3)c2)cnc1N)c1c(Cl)ccc(F)c1Cl [crizotinib]
How it was run: as §1

[1] = compound: C[C@H](C1=CC=C(C=C1)C(=O)NC2=C3C=CNC3=NC=C2)N
How it was run: as §1

duvelisib = compound: C[C@H](Nc1ncnc2nc[nH]c12)c1cc2cccc(Cl)c2c(=O)n1-c1ccccc1 [duvelisib]
How it was run: as §1

gandotinib = compound: Cc1cc(Nc2cc(CN3CCOCC3)c3nc(C)c(Cc4ccc(Cl)cc4F)n3n2)n[nH]1 [gandotinib]
How it was run: as §1

tozasertib = compound: Cc1cc(Nc2cc(N3CCN(C)CC3)nc(Sc3ccc(NC(=O)C4CC4)cc3)n2)n[nH]1 [tozasertib]
How it was run: as §1

doramapimod = compound: Cc1ccc(-n2nc(C(C)(C)C)cc2NC(=O)Nc2ccc(OCCN3CCOCC3)c3ccccc23)cc1 [doramapimod]
How it was run: as §1

bafetinib = compound: Cc1ccc(NC(=O)c2ccc(CN3CC[C@H](N(C)C)C3)c(C(F)(F)F)c2)cc1Nc1nccc(-c2cncnc2)n1 [bafetinib]
How it was run: as §1

[2] = compound: Cc1cccc(CC(=O)N2CCc3c2ccc(-c2cn(C)c4ncnc(N)c24)c3F)n1
How it was run: as §1

Chain of UniProt P40937 (P40937 whole entry, looked up): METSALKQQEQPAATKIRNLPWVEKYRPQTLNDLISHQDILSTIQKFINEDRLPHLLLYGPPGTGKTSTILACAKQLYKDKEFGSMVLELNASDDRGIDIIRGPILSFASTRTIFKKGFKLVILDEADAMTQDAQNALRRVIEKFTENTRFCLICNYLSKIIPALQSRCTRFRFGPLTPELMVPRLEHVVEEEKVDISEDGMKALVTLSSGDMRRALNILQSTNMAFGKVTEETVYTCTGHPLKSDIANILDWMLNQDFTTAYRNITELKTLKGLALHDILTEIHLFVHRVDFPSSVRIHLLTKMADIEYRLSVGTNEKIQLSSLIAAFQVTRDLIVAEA
Chain of UniProt P35241 (P35241 whole entry, looked up): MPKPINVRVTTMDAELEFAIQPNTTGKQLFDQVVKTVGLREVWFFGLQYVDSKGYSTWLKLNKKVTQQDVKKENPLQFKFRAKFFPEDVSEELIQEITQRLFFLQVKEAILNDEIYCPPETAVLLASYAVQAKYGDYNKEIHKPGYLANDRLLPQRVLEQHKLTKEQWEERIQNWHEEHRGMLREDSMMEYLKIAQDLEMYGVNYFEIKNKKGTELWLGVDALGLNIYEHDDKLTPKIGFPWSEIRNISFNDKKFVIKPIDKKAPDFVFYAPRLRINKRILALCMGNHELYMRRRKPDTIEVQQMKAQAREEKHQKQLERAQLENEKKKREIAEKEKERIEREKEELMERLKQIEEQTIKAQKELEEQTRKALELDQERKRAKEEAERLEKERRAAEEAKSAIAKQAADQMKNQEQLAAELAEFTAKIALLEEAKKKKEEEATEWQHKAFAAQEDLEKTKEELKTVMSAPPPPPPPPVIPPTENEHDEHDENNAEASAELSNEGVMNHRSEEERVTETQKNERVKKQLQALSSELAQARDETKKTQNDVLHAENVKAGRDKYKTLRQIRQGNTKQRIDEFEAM
Chain of UniProt Q6GYQ0 (Q6GYQ0 whole entry, looked up): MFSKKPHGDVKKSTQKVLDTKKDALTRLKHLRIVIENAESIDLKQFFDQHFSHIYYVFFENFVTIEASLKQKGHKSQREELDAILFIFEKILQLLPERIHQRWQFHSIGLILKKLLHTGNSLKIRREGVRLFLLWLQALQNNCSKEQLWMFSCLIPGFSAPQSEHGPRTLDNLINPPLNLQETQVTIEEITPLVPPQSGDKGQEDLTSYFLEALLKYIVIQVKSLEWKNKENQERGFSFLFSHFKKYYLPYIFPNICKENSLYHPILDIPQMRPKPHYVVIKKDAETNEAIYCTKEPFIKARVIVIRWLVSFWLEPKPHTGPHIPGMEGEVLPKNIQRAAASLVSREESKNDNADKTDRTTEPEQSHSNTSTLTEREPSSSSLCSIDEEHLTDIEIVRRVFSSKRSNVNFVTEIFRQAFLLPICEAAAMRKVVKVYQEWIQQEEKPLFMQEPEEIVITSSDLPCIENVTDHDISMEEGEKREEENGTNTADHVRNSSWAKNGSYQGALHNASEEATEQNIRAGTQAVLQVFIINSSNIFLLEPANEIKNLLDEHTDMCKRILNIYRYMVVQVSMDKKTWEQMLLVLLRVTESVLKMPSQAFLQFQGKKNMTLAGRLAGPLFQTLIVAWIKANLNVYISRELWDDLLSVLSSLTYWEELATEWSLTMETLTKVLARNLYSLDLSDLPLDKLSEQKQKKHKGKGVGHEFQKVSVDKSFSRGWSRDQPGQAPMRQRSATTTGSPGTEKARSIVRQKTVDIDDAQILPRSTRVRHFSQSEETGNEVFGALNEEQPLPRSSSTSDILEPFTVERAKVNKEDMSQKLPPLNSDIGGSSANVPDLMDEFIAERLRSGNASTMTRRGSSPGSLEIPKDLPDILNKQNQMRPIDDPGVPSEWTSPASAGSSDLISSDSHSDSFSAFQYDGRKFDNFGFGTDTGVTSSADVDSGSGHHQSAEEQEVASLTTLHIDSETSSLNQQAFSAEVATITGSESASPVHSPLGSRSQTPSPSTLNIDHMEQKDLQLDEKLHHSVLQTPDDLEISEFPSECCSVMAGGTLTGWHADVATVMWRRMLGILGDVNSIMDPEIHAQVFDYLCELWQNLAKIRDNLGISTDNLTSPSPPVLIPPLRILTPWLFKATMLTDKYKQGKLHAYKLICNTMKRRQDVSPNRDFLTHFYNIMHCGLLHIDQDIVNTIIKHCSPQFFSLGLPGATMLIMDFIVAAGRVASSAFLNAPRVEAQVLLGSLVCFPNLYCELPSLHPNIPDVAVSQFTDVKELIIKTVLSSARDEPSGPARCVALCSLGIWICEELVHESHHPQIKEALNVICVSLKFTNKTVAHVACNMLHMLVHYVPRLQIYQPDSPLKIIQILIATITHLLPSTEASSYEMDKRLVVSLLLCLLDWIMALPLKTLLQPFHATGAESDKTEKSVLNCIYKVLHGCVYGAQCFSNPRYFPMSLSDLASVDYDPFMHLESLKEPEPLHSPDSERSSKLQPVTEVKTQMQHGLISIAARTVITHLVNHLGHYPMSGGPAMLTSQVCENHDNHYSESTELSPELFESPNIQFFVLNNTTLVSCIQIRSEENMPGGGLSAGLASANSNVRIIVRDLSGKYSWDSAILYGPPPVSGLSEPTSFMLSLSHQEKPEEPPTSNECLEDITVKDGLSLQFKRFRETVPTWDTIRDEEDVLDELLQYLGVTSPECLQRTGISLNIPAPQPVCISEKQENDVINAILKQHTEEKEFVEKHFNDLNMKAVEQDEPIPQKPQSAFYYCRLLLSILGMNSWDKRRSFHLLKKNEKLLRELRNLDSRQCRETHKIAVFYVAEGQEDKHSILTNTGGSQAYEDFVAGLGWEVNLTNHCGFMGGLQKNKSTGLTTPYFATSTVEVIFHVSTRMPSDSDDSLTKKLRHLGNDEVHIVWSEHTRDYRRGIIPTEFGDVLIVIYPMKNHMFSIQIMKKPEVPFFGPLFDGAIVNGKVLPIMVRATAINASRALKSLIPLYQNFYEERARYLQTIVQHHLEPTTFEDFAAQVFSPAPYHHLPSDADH
Chain of UniProt Q9P0P0 (Q9P0P0 whole entry, looked up): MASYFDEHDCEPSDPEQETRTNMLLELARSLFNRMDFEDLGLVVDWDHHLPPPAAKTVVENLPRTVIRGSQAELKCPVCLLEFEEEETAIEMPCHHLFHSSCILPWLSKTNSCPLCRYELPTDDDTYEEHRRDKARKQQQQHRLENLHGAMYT
Chain of UniProt P51159 (P51159 whole entry, looked up): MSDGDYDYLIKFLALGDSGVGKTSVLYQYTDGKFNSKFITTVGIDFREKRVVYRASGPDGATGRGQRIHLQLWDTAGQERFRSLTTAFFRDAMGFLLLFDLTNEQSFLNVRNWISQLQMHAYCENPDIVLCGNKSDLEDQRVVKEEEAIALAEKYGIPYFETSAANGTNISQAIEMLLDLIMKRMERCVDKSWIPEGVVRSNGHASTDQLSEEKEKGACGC
Chain of UniProt Q9Y4B4 (Q9Y4B4 whole entry, looked up): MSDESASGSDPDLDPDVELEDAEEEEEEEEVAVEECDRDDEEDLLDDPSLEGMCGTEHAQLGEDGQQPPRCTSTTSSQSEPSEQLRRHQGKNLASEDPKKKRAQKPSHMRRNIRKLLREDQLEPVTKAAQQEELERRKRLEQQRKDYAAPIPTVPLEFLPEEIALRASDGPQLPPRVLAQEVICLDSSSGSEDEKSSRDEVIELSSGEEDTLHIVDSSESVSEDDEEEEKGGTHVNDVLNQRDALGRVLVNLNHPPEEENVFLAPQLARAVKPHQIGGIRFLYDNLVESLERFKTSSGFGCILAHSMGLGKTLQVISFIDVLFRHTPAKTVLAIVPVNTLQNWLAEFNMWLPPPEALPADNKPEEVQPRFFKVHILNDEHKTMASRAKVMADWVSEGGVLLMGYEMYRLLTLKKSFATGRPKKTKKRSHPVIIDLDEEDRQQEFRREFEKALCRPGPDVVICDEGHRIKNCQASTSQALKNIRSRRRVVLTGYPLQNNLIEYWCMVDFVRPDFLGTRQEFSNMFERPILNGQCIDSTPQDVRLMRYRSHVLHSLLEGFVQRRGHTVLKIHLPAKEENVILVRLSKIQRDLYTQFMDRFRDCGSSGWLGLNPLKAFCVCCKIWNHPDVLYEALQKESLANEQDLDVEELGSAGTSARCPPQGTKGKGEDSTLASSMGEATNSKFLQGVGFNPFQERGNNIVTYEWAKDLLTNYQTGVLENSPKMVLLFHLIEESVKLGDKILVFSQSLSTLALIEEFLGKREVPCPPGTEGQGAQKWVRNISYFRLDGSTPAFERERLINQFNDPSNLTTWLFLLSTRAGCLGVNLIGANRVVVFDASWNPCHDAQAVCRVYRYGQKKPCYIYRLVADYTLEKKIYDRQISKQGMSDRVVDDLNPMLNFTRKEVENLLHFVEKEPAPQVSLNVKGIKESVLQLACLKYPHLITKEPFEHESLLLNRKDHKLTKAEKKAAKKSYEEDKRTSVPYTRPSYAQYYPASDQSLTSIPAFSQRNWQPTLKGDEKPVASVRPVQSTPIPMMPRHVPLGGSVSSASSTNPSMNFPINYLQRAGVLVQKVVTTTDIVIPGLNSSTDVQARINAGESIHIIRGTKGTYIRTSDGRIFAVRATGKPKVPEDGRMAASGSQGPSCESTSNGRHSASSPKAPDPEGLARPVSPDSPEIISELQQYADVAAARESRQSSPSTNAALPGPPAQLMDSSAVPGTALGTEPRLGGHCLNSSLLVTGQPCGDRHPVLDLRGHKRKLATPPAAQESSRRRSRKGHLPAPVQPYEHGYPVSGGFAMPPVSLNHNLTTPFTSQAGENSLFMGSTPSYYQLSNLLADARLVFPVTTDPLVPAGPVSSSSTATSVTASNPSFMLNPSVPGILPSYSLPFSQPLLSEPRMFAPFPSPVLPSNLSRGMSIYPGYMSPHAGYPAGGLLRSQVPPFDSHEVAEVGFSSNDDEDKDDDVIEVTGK
Chain of UniProt P11233 (P11233 whole entry, looked up): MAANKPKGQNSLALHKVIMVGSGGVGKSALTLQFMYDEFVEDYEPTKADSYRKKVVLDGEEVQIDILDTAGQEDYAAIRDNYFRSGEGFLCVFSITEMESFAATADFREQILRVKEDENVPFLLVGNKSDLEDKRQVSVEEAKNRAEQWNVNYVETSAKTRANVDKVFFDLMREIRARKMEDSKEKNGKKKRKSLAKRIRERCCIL

Target | log2 fold change (lapatinib) | log2 fold change (pictilisib) | log2 fold change (crizotinib) | log2 fold change [1] | log2 fold change (duvelisib) | log2 fold change (gandotinib) | log2 fold change (tozasertib) | log2 fold change (doramapimod) | log2 fold change (bafetinib) | log2 fold change [2]
RIOK3 (UniProt O14730) | 0.026 | -0.032 | -0.031 | 0.021 | -0.007 | -0.009 | -0.008 | 0.036 | -0.021 | 0.008
SEC62 (UniProt Q99442) | 0.028 | -0.029 | 0.011 | 0.231 | 0 | -0.07 | -0.024 | 0.002 | 0.029 | -0.072
RASA2 (UniProt Q15283) | 0.026 | -0.089 | -0.014 | -0.007 | -0.045 | -0.087 | 0.013 | 0.072 | -0.078 | 0.096
RPS18 (UniProt P62269) | -0.046 | 0.006 | -0.028 | -0.186 | -0.019 | 0.071 | 0.008 | 0.026 | -0.004 | 0.094
SAP30 (UniProt O75446) | -0.064 | -0.036 | 0.044 | 0.042 | 0.004 | -0.036 | -0.056 | 0.013 | -0.073 | 0.012
RNASEH2B, A0A1B0GUE7 | -0.128 |  |  |  |  |  |  |  |  | 
RTN4IP1 (UniProt Q8WWV3) | -0.02 | 0.017 | -0.021 | 0.056 | 0.072 | -0.057 | 0.009 | -0.016 | 0.059 | -0.048
R3HCC1 (UniProt Q9Y3T6) | -0.018 | -0.049 | 0 | -0.034 | 0 | 0.089 | 0.006 | 0.044 | 0.002 | 0.08
RDX (UniProt P35241) | -0.018 | 0.02 | 0.063 | 0.546 (active) | 0.005 | -0.093 | -0.005 | -0.045 | 0.077 | -0.136
RYR1 (UniProt P21817) | 0.028 | -0.048 | -0.229 | -0.017 | -0.032 | -0.027 | 0.04 | 0.112 | -0.13 | 0.016
QRSL1 (UniProt Q9H0R6) | 0.038 | 0.044 | 0.031 | 0.105 | 0.044 | -0.04 | 0.044 | 0.003 | -0.227 | -0.022
RNF181 (UniProt Q9P0P0) | 0.079 | -0.069 | 0.049 | 0.057 | 0.028 | -0.042 | 0.054 | 0.057 | -0.03 | 0.01
RALA (UniProt P11233) | -0.017 | -0.022 | 0.012 | -0.3 (active) | 0 | 0.158 | -0.009 | 0.014 | 0.029 | 0.217 (active)
RIOK2 (UniProt Q9BVS4) | -0.032 | 0.269 | 0.047 | -0.028 | 0.016 | 0.829 (active) | -0.011 | -0.028 | 0.093 | -0.012
REL isoform 2 (UniProt Q04864) | 0.014 | 0.005 | -0.025 | 0.32 (active) | 0.001 | 0.074 | 0.052 | 0.023 | -0.04 | -0.072
RANBP2 (UniProt P49792) | 0.002 | -0.001 | -0.01 | -0.009 | -0.014 | -0.069 | 0.001 | -0.002 | -0.02 | 0.06
SDHA (UniProt P31040) | 0.004 | -0.011 | -0.008 | -0.004 | 0.013 | 0.03 | 0.006 | 0.024 | 0.026 | -0.017
RAD51C (UniProt O43502) | -0.042 | -0.023 | -0.074 | -0.006 | 0.022 | 0.065 | -0.089 | 0.074 | -0.119 | -0.044
SEC13 isoform 3 (UniProt P55735) | 0 | 0.023 | 0.058 | 0.417 (active) | 0.02 | -0.076 | 0.01 | -0.031 | -0.016 | -0.068
RPL8 (UniProt P62917) | -0.005 | 0.01 | 0.059 | 0.147 | 0.008 | -0.072 | 0.033 | -0.038 | 0.071 | -0.051
SCO1 (UniProt O75880) | 0.021 | -0.046 | -0.046 | -0.022 | -0.014 | 0.047 | 0.01 | 0.026 | 0.048 | 0.073
RAD54L2 (UniProt Q9Y4B4) | -0.209 | -0.018 | -0.037 | -0.174 | 0.026 | -0.163 | -0.166 | -0.02 | -0.095 | 0.067
RALGAPA1 isoform 6 (UniProt Q6GYQ0) | -0.075 | -0.157 | 0.036 | -0.28 (active) | 0.074 | 0.257 | -0.006 | 0.062 | -0.026 | 0.321
RIPK1 (UniProt Q13546) | 0.006 | -0.002 | 0.061 | -0.026 | -0.05 | 0.256 (active) | 0.326 (active) | 0.038 | 0.007 | 0.755 (active)
RPS29 (UniProt P62273) | -0.024 | 0.03 | 0.054 | 0.793 (active) | -0.02 | -0.202 | -0.128 | -0.105 | 0.205 | -0.315
RNF123 (UniProt Q5XPI4) | -0.013 | -0.029 | -0.015 | -0.04 | -0.068 | -0.122 | 0.029 | 0.039 | -0.002 | 0.011
RPS6KA1 (UniProt Q15418) | -0.067 | 0.08 | -0.043 | 0.007 | 0.008 | 0.05 | 0.165 | -0.039 | -0.135 | -0.172
RPL28 (UniProt P46779) | 0.01 | 0.047 | 0.043 | 0.234 | 0.018 | -0.098 | -0.018 | -0.046 | 0.056 | -0.059
RFC5 (UniProt P40937) | 0.007 | -0.058 | -0.056 | -0.047 | 0.016 | -0.068 | 0.018 | 0.026 | -0.039 | 0.018
RAB27A (UniProt P51159) | 0.013 | -0.008 | 0.026 | 0.563 (active) | -0.009 | -0.081 | 0.024 | -0.034 | 0.038 | -0.054
